# Source: PubChem BioAssay (NCATS)
# Inconclusive results are not listed. A call without a number means that no potency is given here. Activity calls are given as the source filed them. Calls come from the whole dose curve; as a rule, active = well fitted cell-killing curve with a large enough effect; inconclusive = small, poorly fitted or top-dose-only effect, or effect the other way; inactive = flat fitted curve, though single readings scatter.
# Tested on: CAOV3
# Experiment: Primary qHTS to identify gynecologic anti-cancer compounds using libraries of approved drugs and bioactive compounds (AID 1345084); note: nearly all actives have a fitted effect of over 55% in size
# Conditions: Gynecologic cancer cell panel viability, ATPlite luminescence, 48 h; series mostly up to 57.5 µM
# Summary of the method: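 ATP-based viability (ATPlite), 1,000 cells/well, 16 h pre-incubation, 48 h compound at 37 C, 5% CO2, 15 min RT before read.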
SMILES,Potency,"activity change, negative = cytotoxicity"
CC(=C/C(=O)O)/C=C/[C@]1(O)[C@@]2(C)CO[C@]1(C)C[C@H](O[C@@H]1O[C@H](CO)[C@@H](O)[C@H](O)[C@H]1O)C2,inactive,–
CC1CCC2(C)C(CC(O)C(O)C23CO3)C1(C)CCC1=CC(=O)OC1O (configuration not stated),inactive,–
CC1CCC2(NC1)OC1C(=O)C3C4CCC5CC(O[C@@H]6O[C@H](CO)[C@@H](O)[C@H](O)[C@H]6O[C@@H]6O[C@@H](C)[C@H](O)[C@@H](O)[C@H]6O)CCC5(C)C4CCC3(C)C1C2C (some centres not stated),inactive,–
Cc1nn(C)c(COc2ccc(N3CCN(S(=O)(=O)N(C)C)CC3)cc2)c1-c1cccc2c(CCCOc3cccc4ccccc34)c(C(=O)O)n(CCN3CCOCC3)c12,inactive,–
C=C(C)[C@@H](C)[C@H]1O[C@]23C[C@]4(CO2)C(CCC2[C@@]5(C)CC[C@H](O[C@@H]6OC[C@H](O)[C@H](O[C@@H]7O[C@H](CO)[C@@H](O)[C@H](O)[C@H]7O)[C@H]6O[C@@H]6O[C@@H](CO)[C@H](O)[C@H]6O)C(C)(C)C5CC[C@]24C)C3[C@@](C)(O)[C@@H]1OC(C)=O (some centres not stated),–,12.4% [at 11.6 µM] (inactive)
CCCCN(CCCC)C(=O)CN1C[C@H](c2ccc3c(c2)OCO3)[C@@H](C(=O)O)[C@@H]1c1ccc(OC)cc1,inactive,–
COc1c(C)c(OCC=C(C)C)cc2c1C(=O)NC2=O,inactive,–
COC(=O)C1=CO[C@@H](O[C@@H]2O[C@H](CO)[C@@H](O)[C@H](O)[C@H]2O)[C@@H]2[C@@H](C(=O)OC)[C@@H](O)C(O)[C@H]12 (some centres not stated),inactive,–
C=C(C(=O)O)C1CCC(C)C2CCC(=O)OC2(C)C1 (configuration not stated),inactive,–
COc1cc(/C=C/C(=O)O[C@H]2[C@H](OC(=O)/C=C/c3cc(OC)c(O)c(OC)c3)O[C@H](CO[C@@H]3O[C@H](CO)[C@@H](O)[C@H](O)[C@H]3O)[C@@H](O)[C@@H]2O)ccc1O,inactive,–
COc1c(C)c2c(c(O)c1C/C=C(\C)CC/C=C(\C)CCC(=O)O)C(=O)OC2,inactive,–
C=C1[C@H]2CC[C@]3(O)[C@@](CC[C@@H]4[C@](C)(C(=O)O)CCC[C@]43C)(C2)[C@H]1OC(=O)/C(C)=C\C,inactive,–
CC(=O)O[C@H]1[C@H](Oc2ccccc2COC(=O)C2(O)C=CCCC2=O)O[C@H](CO)[C@@H](O)[C@@H]1O (some centres not stated),inactive,–
OCC1=CC[C@@H]2C=CO[C@@H](O[C@@H]3O[C@H](CO)[C@@H](O)[C@H](O)[C@H]3O)[C@H]12,inactive,–
CC[C@H]1OC(=O)C[C@@H](O)[C@H](C)[C@@H](O[C@@H]2O[C@H](C)[C@@H](O)[C@H](N(C)C)[C@H]2O)[C@@H](CCN2C[C@H](C)C[C@H](C)C2)C[C@@H](C)C(=O)/C=C/C(C)=C/[C@@H]1CO[C@@H]1O[C@H](C)[C@@H](O)[C@@H](OC)[C@H]1OC,inactive,–
COc1cc(C2Oc3c(OC)cc(/C=C/C(=O)OC[C@H]4O[C@@H](OC(C)(C)C(=O)O)[C@H](O)[C@@H](O)[C@@H]4O)cc3C2CO)ccc1O (some centres not stated),inactive,–
CC(=O)OCCC(C)CCC1C(C)(O)CCC2C(C)(C)CCCC21C (configuration not stated),inactive,–
